Source: PubChem (several laboratories)
Mot1-301 SUMO = inhibitors of SUMOylation pathway: yeast Mot1-301 growth rescue | S. cerevisiae Mot1-301 growth rescue, ATP luminescence, 38.5C; percent above DMSO median, 100 means doubled | growth rescue, % at 18.8 µM | 1% of 320,000 active;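 active means every valid replicate shows activation above 250% relative to neutral control wells; inactive means the rest, any valid replicate at or below 250%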
aDG glyco act = alpha-DG glycosylation activation; activation, % at 10 µM; AID 624168; 0.22% of 360,000 active; Pro5-aDG cells, alpha-DG glycosylation AlphaScreen (IIH6); 0% Pro5, 100% B10-LARGE cell signal;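 active means activation of at least 8% versus controls, or a plate z-score of at least 8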;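 further: Pro5 are CHO cells carrying HIG-tagged alpha-DG that lacks glycosylation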
MPTP inh = permeability transition pore inhibition; isolated mouse mitochondria, Ca2+ swelling absorbance, 30 min; inhibition, % at 10 µM; 1.4% of 360,000 active; AID 602449;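 active means inhibition of 50% or more, scaled per plate between neutral and stimulator controls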
Yeast superoxide = lowers age-related superoxide in aged yeast cells; S. cerevisiae aged cells, superoxide DHE fluorescence; stronger effect = lower value; superoxide response (% of plate mean), % at 10 µM; 0.18% of 330,000 active; AID 2690;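 active means superoxide response under a set limit, about three screen SD below normal, cut at about 65% in these data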;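 further: yeast aged for seven days with compound at 30 °C before DHE staining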
FAS-TE inh = blocks the thioesterase domain of human fatty acid synthase; P49327; recombinant FAS-TE, OMFH fluorogenic substrate, fluorescence endpoint; inhibition, % at 15 µM; 0.67% of 360,000 active; AID 602261;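 active means compounds whose normalised, plate-corrected inhibition of enzyme fluorescence in the single-dose primary screen is 50% or more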
H9c2 protect = protects H9c2 cardiomyocytes from peroxide injury; H2O2 injury protection, ATPLite, 2 h; protection from H2O2 cell death, % at 20 µM; 0.63% of 360,000 active;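 active means compounds giving at least 50% protection of heart cells from peroxide-induced death in the single-dose screen, raw or plate-pattern-corrected value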
Of the large screens only hits and unclear results are named; the others gave an inactive call. Most compounds without a hit are left out; they make up all but 3.8% or so of the library.

CCC(Oc1ccccc1)C(=O)Nc1nnc(C)s1 (configuration not stated)	none
CCN(CC(=O)NCc1ccc(Cl)cc1)C(=O)c1cc(S(=O)(=O)NCc2ccccc2)ccc1C	none
CCCCC1=CC2=CC(=O)C(C)(OC(=O)c3ccc(Cl)nc3)C(=O)C2=CO1 (configuration not stated)	none (no result: aDG glyco act, MPTP inh, FAS-TE inh, H9c2 protect)
COc1cccc(N2CCN(C(=O)C3CCN(C(=O)Nc4ccccc4)CC3)CC2)c1	none (no result: Mot1-301 SUMO, Yeast superoxide)
COc1ccc(/C=C(/C(=O)c2ccc(Cl)cc2Cl)n2cncn2)cc1	none (no result: Mot1-301 SUMO)
CCCN(CCC)CCNC(=O)c1cc2c(=O)n(C)c3ccccc3c2n1C	Mot1-301 SUMO 323
CCOc1ccc(NC(=O)c2ccc(-c3csc(C)n3)cc2)cc1	none
Cc1ccc2c(c1)C1(OCCCO1)C(=O)N2	none
COc1cccc(-c2sc3ccc(OC)cc3c2-c2ccc(OCCN(C)C)cc2)c1	aDG glyco act 8.6
Nc1ccc(Oc2ccc3c(c2)C(=O)N(CC2CCCO2)C3=O)cc1 (configuration not stated)	Mot1-301 SUMO 284
COc1ccc(NC(=O)c2cc(-c3ccccn3)nc3ccccc23)cc1S(=O)(=O)N(C)C	H9c2 protect 89
NS(=O)(=O)c1ccc(N=Cc2c(O)n(-c3nccs3)c(=O)c3ccccc23)cc1	H9c2 protect 52
CCCN1CCN(CCCNC(=O)Cn2nc(C)n3c(cc4cc(F)ccc43)c2=O)CC1	none
Oc1c(Br)cccc1/C=N/c1ncn[nH]1	H9c2 protect 67
COc1ccc(NC(=O)C2CCN(S(=O)(=O)c3ccc(Cl)c(C(F)(F)F)c3)CC2)cn1	none (no result: Mot1-301 SUMO, Yeast superoxide)
CN(CC(=O)Nc1ccccc1Br)C(=O)Cn1[nH]c(=O)c2ccccc2c1=O	H9c2 protect 83
CCOC(=O)[C@@H]1[C@H]2COc3ccccc3[C@H]2N2C(=O)N(c3ccc(Br)cc3)C(=O)[C@]12C	none
CC(=O)c1ccc(S(=O)(=O)N(C)CC(=O)NCc2ccco2)cc1	none
CC1CCN(C(=O)CSc2nnc(CNC(=O)c3ccc(S(=O)(=O)N(C)C)cc3)o2)CC1	none
Cc1ccc(CN(C)C(=O)COc2ccc(S(=O)(=O)N3CCCC3)cc2[N+](=O)[O-])c(C)c1	none
COc1ccccc1CN1CC(C(=O)NCCCCc2ccccn2)CCC1=O (configuration not stated)	none (no result: Mot1-301 SUMO, Yeast superoxide)
O=C(CN(C(=O)Cn1nnc(-c2cccs2)n1)c1cnc2ccccc2c1)NCC1CCCO1 (configuration not stated)	H9c2 protect 83
CCOc1ccc(/C=C/C(=O)c2cc(Br)ccc(=O)c2O)cc1	H9c2 protect 53
CCOC(=O)c1cc2c(=O)n3ccccc3nc2n(Cc2ccco2)c1=NC(=O)c1cccnc1	H9c2 protect 85
Cc1cccc(OCCn2c(NC(=O)c3ccco3)nc3ccccc32)c1	H9c2 protect 62
c1ccc(-c2nc(-c3ccncc3)no2)cc1	none
CCN(CC)C(=O)CCSc1nnc(-c2ccncc2)o1	none
COc1cc(/C=C(\C#N)c2nc3ccccc3o2)ccc1O	none
NC(=O)c1ccccc1N=Cc1ccccn1	H9c2 protect 78
O=C(c1ccc2ccccc2c1)N1CCN(c2ccc(C(F)(F)F)cn2)CC1	Mot1-301 SUMO 316
NS(=O)(=O)c1ccc(N/N=C/c2ccc(C(=O)O)cc2)c([N+](=O)[O-])c1	none
CCCOc1ccc(NC(=O)CC2Nc3ccccc3NC2=O)cc1 (configuration not stated)	Mot1-301 SUMO 571
Cc1sc2ncnc(N3CCC(C(=O)NNC(=O)COc4cccc(C(F)(F)F)c4)CC3)c2c1C	none
COc1cc(NC(=S)N2CCN(S(=O)(=O)c3ccccc3)CC2)cc(OC)c1	none
CCN(CC)S(=O)(=O)c1cc(NC(=O)c2cc(-c3ccccn3)nc3ccccc23)ccc1C	none
COc1ccc(CN2CCC(CO)(Cc3cccc(C(F)(F)F)c3)CC2)cc1Cn1cccn1	none
Oc1c(C(c2ccccc2)N2CCCCC2)sc2ncnn12 (configuration not stated)	Mot1-301 SUMO 462
COc1ccc(NC(=O)COC(=O)c2cc(C)oc2C)cc1OC	none
c1ccc(Cn2nnc(CNc3ccccc3)c2-c2c(CNc3ccccc3)nnn2Cc2ccccc2)cc1	none
CCNC(=O)C1CCCN(C(=O)c2ccc(OC(F)F)cc2)CC1 (configuration not stated)	none (no result: Mot1-301 SUMO, Yeast superoxide)
O=C(N/N=C/c1nn(-c2ccccc2)cc1-c1ccccc1)c1ccncc1	H9c2 protect 62
Cn1cnnc1SCc1ccc(C(=O)N=Nc2c(O)n(Cc3ccc(Cl)cc3)c3ccccc23)cc1	H9c2 protect 54
CCCN1C(=O)/C(=C\c2nc3ccccc3c(=O)[nH]2)c2ccccc21	H9c2 protect 66 (no result: Mot1-301 SUMO, Yeast superoxide)
NC(=O)C1=CC2C3C=CC2(O)C(=O)OC3O1 (configuration not stated)	none (no result: Mot1-301 SUMO, Yeast superoxide)
c1ccc2c(c1)CCN(c1nc3ccccc3n3cnnc13)C2	H9c2 protect 58
CCOC(=O)C1(C)CCCN1C(=O)c1ccccc1OC (configuration not stated)	none (no result: Mot1-301 SUMO, Yeast superoxide)
CC(Sc1nc(N)cc(=O)[nH]1)C(=O)NC1CCCCC1 (configuration not stated)	Mot1-301 SUMO active
COc1ccc(CCNC(=O)c2cc3c(=O)n(C)c4ccccc4c3n2C)c(OC)c1	Yeast superoxide 61
O=C(Cc1cccs1)NNC(=S)NC(=O)c1ccccc1	none
COc1ccc(-c2cc(NC=O)c3ncc(-c4ccc(C(C)=O)cc4)n3c2)cn1	H9c2 protect 64 (no result: Mot1-301 SUMO, Yeast superoxide)
O=C(/C=C/c1ccccc1)NCCSCc1ccc(Cl)cc1	none (no result: Yeast superoxide)
CSc1ccccc1NC(=O)c1ccc(N2CC3CC(C2)c2cccc(=O)n2C3)c(NC(=O)c2cccnc2)c1 (configuration not stated)	none
OCC1OC(n2cnc3c(NCCc4ccccc4)ncnc32)C(O)C1O (configuration not stated)	Mot1-301 SUMO 317
CCOC(=O)C1CCCN(Cc2nc(CC3CC3)no2)C1 (configuration not stated)	Mot1-301 SUMO active
Oc1c(Br)cc(Br)cc1C=Nc1ccc2c(c1)OCO2	none
COc1cc2ccccc2cc1C(=O)NNC(=O)c1ccccc1O	H9c2 protect 52
COc1ccc(C(=O)N/N=C(\C)CC(=O)Nc2cccc(C(F)(F)F)c2)cc1	none
CSc1nc(N)nc2c1ncn2Cc1ccccc1	none (no result: Mot1-301 SUMO, Yeast superoxide)
CCN(CC)S(=O)(=O)c1cccc(C(=O)N/N=C/c2ccccn2)c1	H9c2 protect 51
C=CCNC(=O)/C(C#N)=C\c1cc(Cl)c(OCC)c(OC)c1	Yeast superoxide 63
CCN(CC)CCCN(Cc1cc2cc3c(cc2[nH]c1=O)OCO3)C(=S)NCCCN(C)C	Mot1-301 SUMO 880
CCOc1cc(OCC)cc(C(=O)N2CCC[C@H]2C(=O)N2CCC[C@H]2C(=O)NCc2ccncc2)c1	none (no result: Mot1-301 SUMO, Yeast superoxide, H9c2 protect)
